Screens (PubChem)
RE007 growth inh – less growth of the S. pombe RE007 Vpr strain. S. pombe RE007 Vpr strain, BacTiter-Glo ATP luminescence, 24 h. Potency, µM (top dose mostly 92.2 µM), hits mostly inhibitors. hit rate 0.21% among 360,000. AID 651644; active = well fitted falling curve with a large enough effect; inconclusive = small, poorly fitted or top-dose-only effect; inactive = no such curve, though single readings can be large or run the other way; also: nearly all actives have a fitted effect of over 50% in size
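Fission yeast strain RE007, carrying one chromosomally integrated HIV-1 vpr copy, was seeded at OD 0.01 in PMG+AL medium with 23 nL pinned compound. After 24 h at 30 °C and 99% humidity, viability was read by BacTiter-Glo luminescence.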
Sm TGR inh – inhibitors of Schistosoma mansoni thioredoxin glutathione reductase. Q962Y6. hit rate 3% among 360,000. Potency, µM (series often up to 114 µM), actives largely listed as inhibitors. purified TGR, DTNB reduction, TNB absorbance 405 nm. AID 485364; also: nearly all actives have a fitted effect of over 60% in size
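First, TGR (20 nM dispensed) and NADPH were mixed with compound. Second, a 15 min room-temperature incubation followed. Third, further NADPH and then DTNB were added to start the reaction. Finally, TNB absorbance was monitored kinetically.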
HCV inh – blocks hepatitis C virus; Huh7.5.1 HCVcc-Cre infection, luciferase reporter, 44 h; Potency, µM (series often up to 41.8 µM), actives largely listed as inhibitors; hit rate 3.4% among 340,000; AID 651820
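Cells seeded at 1,000/well and cultured 4 h, then compounds added followed by HCVcc-Cre virus (~0.5 moi). After 44 h further culture, luciferase substrate was added, plates held 15 min at room temperature, and luminescence read for 15 sec.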
Marburg entry inh – Marburg virus entry inhibition; Marburg virus pseudotyped entry inhibition, cell reporter; Potency, µM (titrated, usually from 37.8 µM), hits mostly inhibitors; hit rate 1.8% among 300,000; AID 540276; calls by dose curve; tested in HEK293 cells
Lassa entry inh – inhibitors of Lassa virus binding or cell entry | Lassa virus pseudotype entry inhibition, cell reporter | Potency, µM (doses to about 37.9 µM), hits mostly inhibitors | hit rate 1.2% among 300,000; calls by dose curve; tested in HEK293 cells; also: nearly all actives have a fitted effect of over 50% in size
FMDV antiviral – antivirals against foot and mouth disease virus; FMDV antiviral cell-based qHTS; Potency, µM (top dose mostly 57.9 µM), usual class: inhibitors; hit rate 1.2% among 410,000; calls by dose curve; tested in HEK293T cells; also: read-out not given here; nearly all actives have a fitted effect of over 45% in size
Numbers stand for hits; – = inactive; ? = inconclusive; · = no result given. Hits are enriched below; roughly 7.2% of the tested compounds scored in any of these assays. Unless noted, calls follow the shape of the dose curve; as a rule, active = well fitted curve in the direction sought with a large enough effect; inconclusive = small, poorly fitted or top-dose-only effect, or another doubt; inactive = no such curve, though single readings can be large; an effect the other way counts as inactive or inconclusive.

SMILES | RE007 growth inh | Sm TGR inh | HCV inh | Marburg entry inh | Lassa entry inh | FMDV antiviral
CC(=O)n1c2ccccc2c2c1c1ccccc1n2C | – | – | 2.2µM | – | – | –
O=C(c1ccc(Br)cc1)c1cc2ccc(O)cc2oc1=O | – | 35µM | – | – | – | –
Cc1cccc(S(=O)(=O)Nc2cccc(-c3cn4ccsc4n3)c2)c1 | – | – | ? | ? | ? | –
COc1cc(=O)n2c(c1C(=O)NC(C)c1ccco1)CCN(C(=O)c1ccc(F)cc1Cl)CC2 (centres undefined) | · | · | · | · | · | –
c1nc(NCCN2CCOCC2)c2sc3nc(N4CCOCC4)c4c(c3c2n1)CCC4 | – | 45µM | – | ? | – | –
CCn1cc(CN(C)C(=O)/C=C/c2ccc([N+](=O)[O-])cc2)c(C)n1 | – | – | – | – | – | –
CCOc1ccc(NCc2cccn2-c2nnc(N3CCC(C(=O)NCc4ccccc4Cl)CC3)s2)cc1 | · | ? | · | – | · | ?
COc1ccc(C(=O)N/N=C/c2ccc(OC)c(COc3ccc(F)cc3F)c2)cc1 | – | – | ? | ? | 2.24µM | ?
Cc1ccc(NC(=O)CN2C(=O)S/C(=C/c3ccc(-c4cc(C(=O)O)ccc4C)o3)C2=O)cc1C | – | – | – | – | – | –
CC(C)Cn1c(=O)c2c(nc3n2CCCN3CCc2ccccc2)n(C)c1=O | – | – | 10µM | ? | – | ?
COc1ccc(CCNc2nc(-c3cccnc3)nc3ccccc23)cc1OC | – | – | 10µM | 8.91µM | ? | –
O=C(NNC(=O)c1ccccc1-c1ccccc1C(=O)O)c1ccccc1 | – | – | – | – | – | –
CCC(=O)N1CCc2cc(S(=O)(=O)NCCC(=O)Nc3cc(C)ccc3OC)ccc21 | · | – | · | – | – | –
CC(C)c1ccc2[nH]c(O)c(N=NC(=S)NCCc3ccccc3)c2c1 | – | – | ? | – | · | –
CCOc1ccc(-n2nc3c(SCCN4CCCC4)nnc(C)c3c2C)cc1 | – | – | 10µM | ? | – | ?
CCOC(=O)C1CCCN(C(=O)c2cnn(-c3nccc(-c4cc(C)sc4C)n3)c2C)C1 (centres undefined) | · | · | · | · | · | –
c1ccc(COc2cccc(CNCc3cccnc3)c2)cc1 | – | · | – | – | – | –
N#C/C(=C/c1ccc(Sc2nc3ccccc3[nH]2)o1)c1cccc(Br)c1 | – | – | 8.9µM | ? | – | ?
O=c1[nH]c(Nc2ccc(F)cc2)cc2ccccc12 | – | 35µM | – | – | – | –
COc1ccc(NC(=O)c2cc(-c3ccccc3O)no2)cc1 | · | – | · | · | ? | –
NCCC[C@H](N)CC(=O)N[C@H]1CNC(=O)[C@H]([C@H]2C[C@H](O)N=C(N)N2)NC(=O)C(=CNC(N)=O)NC(=O)[C@H](CO)NC(=O)[C@H](CO)NC1=O | · | · | · | · | · | –
CNC(=O)COc1ccc(Nc2nnc(-c3ccc(C)c(S(=O)(=O)NC(C)(C)C)c3)c3ccccc23)cc1 | · | – | · | · | ? | –
COc1ccc(-c2n[nH]c(C)c2-c2cnn(-c3ccccc3)c2)c(O)c1C | – | – | 11µM | – | – | –
COc1ccc(C(=O)N2CCN(Cc3cc(OC)c(O)c(OC)c3)CC2)cc1OC | – | 8.9µM | – | – | – | ·
COc1cnc(-c2ccccn2)nc1Oc1ccc(Cl)c2ccccc12 | – | – | ? | ? | ? | 3.16µM
SMILES | RE007 growth inh | Sm TGR inh | HCV inh | Marburg entry inh | Lassa entry inh | FMDV antiviral
COc1cccc(-n2cc(CN(C)Cc3nc(Cc4cccc(F)c4)no3)cn2)c1 | – | – | – | – | ? | –
CC(C)SC1=NC(C)(C)C=C(/C=C/c2ccc(Cl)cc2Cl)N1 | – | 15.8µM | – | ? | ? | ?
COCC(C)n1c(C)cc(C(=O)COC(=O)c2c(NC(C)=O)sc(C)c2C)c1C (centres undefined) | – | – | ? | 2.6µM | ? | ?
COC(=O)c1ccccc1NC(=O)CSc1nc2sc3c(c2c(=O)[nH]1)CCCC3 | · | – | · | – | – | –
Cc1ccc(OCc2cc(C(=O)NCc3cn4ccccc4n3)no2)cc1C | – | – | ? | · | · | –
C/C(=N\NC(=O)c1ccc(CN2CCOCC2)cc1)c1ccc([N+](=O)[O-])cc1 | – | – | 11µM | – | – | ?
CCOc1cc(/C=N/NC(N)=O)cc(Br)c1OCC(=O)Nc1ccccc1C | – | – | ? | 11µM | – | –
O=S(=O)(c1ccc2ccccc2c1)N1CCCCCC1 | – | – | – | ? | – | –
Cc1ccc(OCC(=O)c2cc(C)c(C)cc2C)c([N+](=O)[O-])n1 | – | 15.8µM | – | – | – | –
CCOc1ccccc1NC(=O)CCc1nc(-c2cccc(C)c2)no1 | · | – | · | – | – | –
COc1ccc(/C=C/C(=O)Nc2ccc(S(=O)(=O)N3CCOCC3)cc2)c(OC)c1 | – | – | 10µM | · | · | –
Cc1ccc(C(c2cc(Cl)c3cccnc3c2O)N2CCN(C)CC2)cc1 (centres undefined) | – | 0.71µM | ? | ? | ? | ?
O=C(Nc1ccn(CCCN2CCN(c3ccccc3)CC2)c(=O)n1)OCc1ccccc1 | – | · | · | · | · | ?
N#CC(c1ccc(Cl)cc1)c1ccc2c(C(F)(F)F)cc(C(F)(F)F)nc2n1 (centres undefined) | ? | – | ? | 3.2µM | 2.8µM | ?
CCN(CC(=O)NCc1cccs1)C(=O)c1ccc([N+](=O)[O-])o1 | – | 45µM | – | – | – | –
Cc1ccc(-c2noc(-c3nnn(CC(=O)Nc4ccc(C)cc4Cl)c3N)n2)cc1 | · | – | · | · | – | –
COC(C(=O)Nc1ccc(S(=O)(=O)Nc2ccc(F)cc2)cc1)c1ccccc1 (centres undefined) | – | – | – | 7.9µM | ? | –
COc1cccc(C(=O)Oc2ccc(/C=N/Nc3ccc(C(=O)O)cc3)cc2OC)c1 | – | – | – | ? | ? | ?
COC(=O)C1CCCCN1Cc1ccc2c(c1)CN(C(=O)c1csc(-c3cccs3)n1)CCO2 (centres undefined) | · | · | · | · | · | –
O=[N+]([O-])c1ccc2c(c1)nc1n2CCN(C2CCCCC2)C1 | – | 35µM | ? | – | – | –
O=C(OC1Cc2c(O)cc(O)cc2OC1c1cc(O)c(O)c(O)c1)c1cc(O)c(O)c(O)c1 (centres undefined) | · | · | · | · | · | –
O=C(COc1ccccc1)NC1C(=O)N2C(C(=O)O)=C(Cl)CSC12 (centres undefined) | – | ? | – | – | – | –
Cc1ccc(NC(=O)C2CCCN(c3nnc(-n4c(C)ccc4C)s3)C2)cc1Cl (centres undefined) | · | ? | · | – | – | –
